High-throughput results deposited in PubChem BioAssay by several laboratories.
Bead autofluor: counter-screen for toxin protease inhibitors: compound fluorescence | compound autofluorescence counterscreen, microsphere flow cytometry; stronger effect = higher value | fluorescence intensity (test concentration not listed) | 360,000 compounds, 3.1% hits; in the data active = fluorescence intensity above about 16000; inconclusive = no clear call, values can overlap the other calls
SARS 3CLpro inh: SARS-CoV 3CLpro protease inhibition; P0C6X7; 290,000 compounds, 0.14% hits; recombinant SARS-CoV 3CLpro, quenched FRET peptide cleavage; inhibition, % at 6 µM; in the data active = inhibition above about 12%
BoNT F protease: BoNT F light chain protease inhibition; Multiplex microsphere protease cleavage assay, flow cytometry; inhibition, % at 10 µM; 360,000 compounds, 0.22% hits; in the data active = inhibition above about 35%, passing the limit was not always enough; inconclusive = no clear call, values can overlap the other calls
BoNT A protease: blocks Botulinum neurotoxin A light chain protease | multiplex microsphere protease substrate cleavage, flow cytometry | 360,000 compounds, 0.17% hits | inhibition, % at 10 µM
Anthrax LF prot: inhibitors of Bacillus anthracis lethal factor protease; AID 588501; 360,000 compounds, 0.12% hits; multiplex microsphere protease cleavage assay, LF; P15917; inhibition, % at 10 µM
Target sequence (P15917 whole entry, looked up): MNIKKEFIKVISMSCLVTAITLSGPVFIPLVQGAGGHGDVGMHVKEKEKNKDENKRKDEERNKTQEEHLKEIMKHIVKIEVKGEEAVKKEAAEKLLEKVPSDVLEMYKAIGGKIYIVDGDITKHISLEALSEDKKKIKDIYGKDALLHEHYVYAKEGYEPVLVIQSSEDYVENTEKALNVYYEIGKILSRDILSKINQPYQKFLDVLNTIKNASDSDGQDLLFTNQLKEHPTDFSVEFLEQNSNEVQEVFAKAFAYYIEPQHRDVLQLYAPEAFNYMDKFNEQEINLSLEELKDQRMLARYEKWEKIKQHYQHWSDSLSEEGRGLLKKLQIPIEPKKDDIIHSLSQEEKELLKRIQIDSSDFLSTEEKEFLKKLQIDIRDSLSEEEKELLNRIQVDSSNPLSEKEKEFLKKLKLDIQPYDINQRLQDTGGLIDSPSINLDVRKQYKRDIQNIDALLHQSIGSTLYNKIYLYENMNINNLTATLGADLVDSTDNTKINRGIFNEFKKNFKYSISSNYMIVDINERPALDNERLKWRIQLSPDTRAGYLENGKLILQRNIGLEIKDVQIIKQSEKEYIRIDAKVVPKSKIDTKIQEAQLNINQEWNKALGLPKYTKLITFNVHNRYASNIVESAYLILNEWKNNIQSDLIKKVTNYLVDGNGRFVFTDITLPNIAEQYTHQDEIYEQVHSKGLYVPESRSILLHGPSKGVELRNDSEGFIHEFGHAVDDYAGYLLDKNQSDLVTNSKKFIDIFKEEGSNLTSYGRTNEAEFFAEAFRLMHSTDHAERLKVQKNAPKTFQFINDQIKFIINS
VHR inh abs: blocks human VHR1 dual specificity phosphatase; inhibition, % at 13.3 µM; recombinant VHR phosphatase, pNPP absorbance; P51452; AID 1654; 290,000 compounds, 0.52% hits; in the data active = inhibition above about 50%
A number is an active result; – = inactive; ? = inconclusive; · = not tested or not shown. Hits are enriched below; roughly 3.9% of the tested compounds scored in any of these assays. Cut-off read from the data, not from the text of the source, unless noted: active = inhibition above about 30%; inconclusive = no clear call, values can overlap the other calls; inactive = below that.

SMILES | Bead autofluor | SARS 3CLpro inh | BoNT F protease | BoNT A protease | Anthrax LF prot | VHR inh abs
CCC(C)(C(=O)NC1CCCCC1)N(CC1CCCO1)C(=O)c1ccccn1 (stereo not drawn) | 25517 | – | – | – | – | –
COc1ccc(Nc2cc(Nc3cccc(OC)c3)ncn2)cc1 | – | – | ? | – | – | –
CCC(=O)c1ccc(OCC(O)CN2CCN(S(=O)(=O)N3CCCCC3)CC2)cc1 (stereo not drawn) | – | – | – | – | – | –
Cc1ccc(NC(=O)CN2C(=O)COc3ccc(C)cc32)nc1 | 21570 | – | – | – | – | –
CCOC(=O)C1CCCN(C(=O)c2cc(S(=O)(=O)N3CCCCC3)ccc2C)C1 (stereo not drawn) | – | – | – | – | – | –
Cc1ccc(S(=O)(=O)N2CCN(C(=O)CC(C)n3cncn3)CC2)cc1C (stereo not drawn) | – | – | – | – | – | –
CCOC(=O)c1sc(=S)n(-c2ccc(F)c(F)c2)c1N | 21634 | – | – | – | – | –
Cc1c(C(=O)N2CCC(C)CC2)oc2ccc3c(c12)C(O)CC1(CCCCC1)O3 (stereo not drawn) | – | – | – | – | – | –
O=S(=O)(c1ccc(Br)s1)N1CCN(CCc2ccccc2)CC1 | – | · | – | – | – | ·
CSCc1ccc(C(=O)NC2CC(C)(C)Cc3c2cnn3-c2ccc(F)cc2)o1 (stereo not drawn) | – | – | – | – | – | –
CCOc1ccc(CC(=O)Nc2sc(Cc3ccccc3)c(C)c2C(N)=O)cc1OCC | 23316 | – | – | – | – | –
COc1ccc(-n2cnc3cc(NCc4cccs4)ccc32)cc1 | – | – | – | – | – | –
CC1(C(=O)NS(=O)(=O)c2ccc(Cl)cc2)CCN1C(=O)c1ccccc1CCc1ccccc1 (stereo not drawn) | – | · | – | – | – | ·
O=C(COc1cccc(C(F)(F)F)c1)Nc1ccc(S(=O)(=O)N2CCCC2)cc1 | 25851 | – | – | – | – | –
COc1ccc(C(=O)OC/C(O)=C(\C#N)c2nc3ccccc3[nH]2)cc1S(=O)(=O)N1CCOCC1 | – | – | – | – | – | –
Cc1cc(=O)[nH]c(SCC(=O)N2CCc3ccccc3C2)n1 | 20691 | – | – | – | – | –
O=C(Nc1ccccc1C(F)(F)F)N1CCN(c2ccc3nncn3n2)CC1 | 20519 | – | – | – | – | –
O=C(O)c1cc(N2C(=O)C3C4C=CC(C4)C3C2=O)ccc1N1CCOCC1 (stereo not drawn) | – | – | – | – | – | –
CCN(CC)c1ccc(/C=N/n2c(C)cc(C)cc2=O)cc1 | 19156 | – | – | – | – | –
C/C(CC(C)C)=N/Nc1ccc([N+](=O)[O-])cc1[N+](=O)[O-] | · | – | · | · | · | –
C=CCNC(=S)NNC(=O)c1cccc2ccccc12 | 21284 | – | – | – | – | –
CCc1ccc(C(=O)C(C)OC(=O)c2nn(C)c(=O)c3ccccc23)cc1 (stereo not drawn) | – | · | – | – | – | ·
CN(C)/C(CN1CCN(C=O)CC1)=C1\N=C(c2ccccc2)OC1=O | 23334 | – | – | – | – | –
Cc1cc(C(=O)CSc2nc3ccccc3c(=O)[nH]2)c(C)n1CC1CCCO1 (stereo not drawn) | – | – | – | – | – | –
O=C(CCn1c(=O)[nH]c2ccsc2c1=O)N1CC(=O)N(CCc2ccccc2)C(=O)C1 | 23732 | – | – | ? | – | –
SMILES | Bead autofluor | SARS 3CLpro inh | BoNT F protease | BoNT A protease | Anthrax LF prot | VHR inh abs
Cc1ccc(OC(C)C(=O)Nc2ccc(S(=O)(=O)Nc3cc(C)on3)cc2)cc1 (stereo not drawn) | 21520 | – | – | ? | – | –
Cn1c(SCc2ccc(F)cc2)nnc1-c1ccccn1 | 23620 | – | – | – | – | –
CCC(=O)Nc1cc(OC)cc(OC)c1 | – | – | – | – | – | –
Cc1cc2cc(CNC(=S)NC3CCCCC3)ccc2[nH]1 | – | – | – | – | – | –
Cc1ccnc(NC(=O)CCc2c(C)nc3ncnn3c2C)c1 | 20457 | – | – | – | – | –
Cc1ccc(CC(=O)NCCN2CCOCC2)cc1 | – | – | 35.8 | – | – | –
Cn1cnc([N+](=O)[O-])c1Sc1ncccc1N | 22024 | – | – | – | – | –
COc1ccc(OC)c(-c2nnc3n2N=C(c2ccc(OC)c(OC)c2)CS3)c1 | – | · | – | – | – | ·
O=C(Cn1ccc(NC(=O)OCc2ccccc2)nc1=O)NCCCn1ccnc1 | – | · | – | – | – | ·
CC(C)(C)c1ccc(Oc2ccc(NC(=O)c3ccccc3C(=O)O)cn2)cc1 | – | – | 47.5 | – | ? | –
Cc1cccc(OCCSc2nncn2C)c1 | – | – | – | – | – | –
Cc1ccnc(N2C(=O)OC(C)(C)C2(C)O)c1 (stereo not drawn) | 16787 | – | – | – | – | –
CCOC(=O)CC1COc2ccccc2N1C(=O)c1ccc(C)cc1 (stereo not drawn) | – | – | – | – | – | –
CC(=O)c1cccc(NS(=O)(=O)c2c(C(=O)N3CCOCC3)c(C)n(C)c2C)c1 | – | – | – | – | – | –
O=C(c1ccc(F)cc1)N1CCC(C(=O)N2CCN(S(=O)(=O)c3cccc(Cl)c3)CC2)CC1 | – | · | – | – | – | ·
CC1(C)NC(=O)N(CCOCCSc2ccccc2)C1=O | 24307 | – | – | – | – | –
O=C1C(c2ccc(F)cc2)N(Cc2ccc3c(c2)OCO3)C(=O)CN1C1CCCCC1 (stereo not drawn) | 20863 | – | – | – | – | –
Cc1ccc(NC(=O)Cc2nnc(SCC(=O)NC3CCCC3)n2C)cc1C | – | – | – | – | – | –
COc1ccc(S(=O)(=O)N2Cc3ccccc3CC2C(=O)Nc2nccs2)cc1 (stereo not drawn) | 23488 | – | – | – | – | –
CCc1ccc(NC(=O)CSc2nc3cc(C(=O)OC)ccc3c(=O)n2Cc2ccco2)cc1 | – | – | – | – | – | –
CCCCCCc1ccc(N2C[C@H](Cc3ccccc3)[C@@H](CC(=O)Nc3ccccc3)C2=O)cc1 | – | – | – | – | – | –
COc1ccc(C(=O)C2CCCN(C3CSCCSC3)C2)c(OC)c1 (stereo not drawn) | – | – | – | – | – | 57
N#Cc1c(N)nc(SCC(=O)NC2CCCCC2)c(C#N)c1-c1ccc(Cl)cc1 | 16126 | – | – | – | – | –
O=C(CSc1nncn1-c1ccccn1)Nc1ccccc1Cl | – | – | – | – | – | –
CN(C)/C=C1\N=C(c2ccccc2)OC1=O | – | – | – | – | – | –
CCOC(=O)N1CCN(C(=O)c2cnn3c(C)c(Cc4ccc(C)cc4)c(C)nc23)CC1 | 23293 | – | – | ? | – | –
O=C(O)c1cccc(NS(=O)(=O)c2cccc3nsnc23)c1 | 19434 | – | – | – | – | –
CCOc1ccc(OCCCC(=O)O)cc1 | 20482 | – | – | – | – | –
